In PubChem BioAssay (NCATS):
Results filed as inconclusive are left out. The source made the active and inactive calls. Unless noted, the call rests on the fitted dose curve; in most records, active means well fitted curve in the direction sought with a large enough effect; inconclusive means small, poorly fitted or top-dose-only effect, or another doubt; inactive means no such curve, though single readings can be large; an effect the other way counts as inactive or inconclusive.

What was measured:
[1] = Cell Viability - BJ (AID 421; calls by dose curve;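 further: potency means the concentration at half of the fitted maximal effect; cells exposed to compound for 40 hours at 37 °C before readout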); settings: BJ fibroblast viability, qHTS
Procedure, shortened: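 Quantitative HTS: ATP depletion in BJ cells after 40 hr compound exposure in complete culture medium, detected with CellTiter-Glo; AC50 from standard Hill fits.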

[2] = Cell Viability - Hek293 (AID 427;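 active means compounds whose dose-response curve shows a full or clear partial loss of cell viability, called from curve shape rather than a numeric limit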;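 further: potency means the concentration at half of the fitted maximal effect; cells exposed to compound for 40 hours at 37 °C before reading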); settings: qHTS
Procedure, shortened: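 AC50 values derive from Hill-modelled concentration-response of ATP-based luminescence, normalized between DMSO-only and 100 uM tamoxifen controls. Cells were exposed in complete culture medium for 40 hr at 37 °C before detection.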

[3] = Cell Viability - MRC5 (AID 434; calls by dose curve;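 further: potency means the concentration at half of the fitted maximal effect; potency reflects cytotoxicity seen as loss of intracellular ATP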); settings: MRC5 lung fibroblast viability, qHTS
Procedure, shortened: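 MRC5 normal human lung fibroblasts, 1500 cells/well, exposed to compound for 40 hr at 37 C. Cellular ATP was read by CellTiter-Glo luminescence; data normalized to DMSO and 100 uM tamoxifen, with AC50 from Hill fits.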

[4] = Cell Viability - SK-N-SH (AID 435; calls by dose curve;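 further: potency means the concentration at half of the fitted maximal effect; compound exposure lasted 40 h at 37 °C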); settings: SK-N-SH neuroblastoma cell viability qHTS
Procedure, shortened: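 Cells seeded at 1500 per well and incubated 5 hr at 37 °C. Compound added, then 40 hr at 37 °C. CellTiter-Glo added, 20 min at room temperature, luminescence read.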

[5] = target: Mitogen-activated protein kinase 10 (Mus musculus) (UniProt Q61831); assay: JNK3 AlphaScreen Assay (AID 530; active means well fitted curve in either direction with a large enough effect, not every such curve was filed as active;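 further: kinase came from lysate of stimulated human HepG2 cells; signal reports phosphorylation of biotinylated GST-cJun 1-79 at Ser73 with 10 µM ATP; on the % scale 0 is the no-effect control and ±100 the full control effect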); settings: JNK3 lysate, c-Jun phosphorylation; series mostly up to 57.1 µM
Procedure, shortened: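 qHTS format: compounds tested as titrations against IL-1beta/TNF-alpha-activated HepG2 lysate JNK3 with biotin-GST-cJun substrate and 10 uM ATP at room temperature. Loss of anti-phospho-cJun AlphaScreen signal indicates inhibition.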

[6] = Cell Viability - N2a (AID 540); settings: N2a mouse neuroblastoma cell viability; activity change, negative = cytotoxicity: at 92.2 µM (top of the series);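 further: plate controls were DMSO alone for no effect and tamoxifen control for full effect; nearly all actives have a fitted effect of over 45% in size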
Procedure, shortened: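 Mouse neuroblastoma N2a cells (1500/well) were preincubated 5 hr at 37 °C, then exposed to compounds for 40 hr at 37 °C in complete medium. Viability was read as intracellular ATP by CellTiter-Glo luminescence; AC50 from Hill fits.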

[7] = Cell Viability - NIH 3T3 (AID 541); settings: NIH 3T3 cell viability, qHTS; activity change, negative = cytotoxicity: at 92.2 µM (top of the series);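 further: plate controls were DMSO alone for no effect and tamoxifen positive control for full effect; nearly all actives have a fitted effect of over 25% in size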
Procedure, shortened: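 NIH 3T3 mouse embryo fibroblasts (1000 cells/well) were plated in complete medium and treated with compound for 40 hr at 37 °C. Viability was read as intracellular ATP by CellTiter-Glo luminescence; AC50 values came from Hill-equation fits of concentration-response data.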

[8] = Cell Viability - HUV-EC-C (AID 542); settings: HUV-EC-C endothelial cell viability, qHTS; series mostly up to 92.2 µM; further: on the % scale 0 is the no-effect control and ±100 the full control effect; nearly all actives have a fitted effect of over 35% in size
Procedure, shortened: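 HUV-EC-C normal human vascular endothelial cells, 1000 cells/well, pre-incubated 5 hr at 37 °C, then exposed to compounds for 40 hr at 37 °C in complete medium. Viability measured as intracellular ATP by CellTiter-Glo luminescence; AC50 from Hill fits.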

[9] = Cell Viability - Renal Proximal Tubule (AID 545); settings: renal proximal tubule cells viability, primary cells of rat origin; series mostly up to 91.7 µM; further: nearly all actives have a fitted effect of over 40% in size
Procedure, shortened: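 Cytotoxicity is scored as a concentration-dependent drop in cellular ATP in primary rat renal proximal tubule cells exposed for 40 hr. AC50 derives from Hill modelling.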

[10] = Cell Viability - Mesenchymal (AID 546); settings: mesenchymal cells viability, qHTS; series mostly up to 91.7 µM;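 further: cells exposed to compound for 40 hours before reading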
Procedure, shortened: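 Human kidney mesenchymal cells from normal renal glomeruli, 1000 cells/well, rested 5 hr at 37 °C, then treated 40 hr at 37 °C in complete medium. Cellular ATP read by CellTiter-Glo luminescence; AC50 from Hill-equation fits.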

[11] = Cellular Toxicity (caspase-3) HepG2 (AID 654); settings: HepG2 caspase-3 activation, luminescence; series mostly up to 92.2 µM;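 further: cells exposed to compound for 16 hours before reading; 0% = DMSO alone and 100% = caspase signal from 100 µM tamoxifen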
Procedure, shortened: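 HepG2 cells (1500/well) in complete medium were treated with compounds for 16 hr at 37 °C. Caspase-3/7 activity was then read as luminescence from peptide-aminoluciferin cleavage. AC50 came from Hill fits, normalized to DMSO and 100 uM tamoxifen.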

[12] = Cellular Toxicity (caspase-3) Jurkat (AID 655); settings: Jurkat caspase-3 activation, luminescence; caspase-3 activation: at 92.2 µM (top of the series), DMSO = 0%, tamoxifen = 100%;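 further: cells exposed to compound for 16 h at 37 °C before reading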
Procedure, shortened: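 Caspase 3/7 activation is scored as increased luminescence in Jurkat cells cultured with compound for 16 hours in complete medium. AC50 values come from Hill fits of qHTS concentration-response data normalized to DMSO and 100 uM tamoxifen controls.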

[13] = Cellular Toxicity (caspase-3) HUV-EC-C (AID 656); settings: HUV-EC-C cells, caspase-3 activation (apoptosis), vehicle = 0, 100 µM tamoxifen = 100%; series mostly up to 92.2 µM;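 further: cells exposed to compound for 16 h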
Procedure, shortened: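 Read-out: luminescence proportional to caspase 3/7 activity, measured 20 min after adding Caspase-Glo 3/7 reagent. Cells (HUV-EC-C) had received compound for 16 hr at 37°C. Increases relative to DMSO and 100 uM tamoxifen gave concentration-response AC50 values.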

[14] = Cellular Toxicity (caspase-3) SHSY5Y (AID 657); settings: SH-SY5Y caspase-3 activation, DMSO zero, 10 µM staurosporine = 100%; series mostly up to 91.7 µM;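 further: cells exposed to compound for 16 hours at 37 °C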
Procedure, shortened: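 Cells plated and incubated 5 h at 37 °C, dosed over a concentration range, incubated 16 h, then given Caspase-Glo 3/7 reagent for 1 h at room temperature before luminescence reading. Staurosporine (10 uM) defined full stimulation.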

[15] = Cellular Toxicity (caspase-3) BJ (AID 658); settings: BJ fibroblasts, luminescence, normalized: DMSO 0%, staurosporine 100%; series mostly up to 91.7 µM
Procedure, shortened: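 BJ human foreskin fibroblasts, 1000 cells/well, treated 16 hours at 37 °C in complete medium; caspase 3/7 activity by Caspase-Glo luminescence after 1 hr at room temperature. Normalized to DMSO and 10 uM staurosporine; AC50 from Hill fits.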

[16] = Cellular Toxicity (caspase-3) MRC-5 (AID 659); settings: MRC-5 cells, luminescence, normalized: DMSO 0%, 10 µM staurosporine 100%; series mostly up to 91.7 µM;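 further: cells exposed to compound for 16 h at 37 °C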
Procedure, shortened: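 MRC-5 human normal lung fibroblasts, 1500 cells/well, treated 16 h at 37 °C in complete medium. Caspase 3/7 measured by Caspase-Glo luminescence after 1 h at room temperature. Normalized to DMSO and 10 uM staurosporine; AC50 from Hill fit.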

[17] = Cell Viability - HepG2 (AID 433; calls by dose curve;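 further: potency means the concentration at half of the fitted maximal effect; potency for ATP loss meaning cytotoxicity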); settings: qHTS
Procedure, shortened: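 Cytotoxicity is scored as loss of intracellular ATP in HepG2 cells exposed to compounds for 40 h. Concentration-response curves, normalized to DMSO and 100 uM tamoxifen, give AC50 values.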

[18] = Cell Viability - H-4-II-E (AID 543); settings: H-4-II-E rat hepatoma viability; series mostly up to 92.2 µM; further: on the % scale 0 is the no-effect control and ±100 the full control effect; nearly all actives have a fitted effect of over 35% in size
Procedure, shortened: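 Rat hepatoma H-4-II-E cells (1500/well) were plated, incubated 5 hr at 37 °C, then exposed to compounds for 40 hr at 37 °C. Cellular ATP was read by CellTiter-Glo luminescence; AC50 came from Hill-equation fits of concentration-response data.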

[19] = Cell Viability - SH-SY5Y (AID 544); settings: SH-SY5Y neuroblastoma cell viability; viability change, negative = cytotoxic: at 92.2 µM (top of the series); further: nearly all actives have a fitted effect of over 55% in size
Procedure, shortened: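 Human neuroblastoma SH-SY5Y cells (1500/well) in complete medium were exposed to compounds for 40 hr at 37 °C; intracellular ATP was then quantified by CellTiter-Glo luminescence after 20 min at room temperature. AC50 came from Hill-equation concentration-response fits.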

N#CCc1ccccc1[N+](=O)[O-]
inactive: Potency [1] > 92 µM | Potency [2] > 92 µM | Potency [3] > 92 µM | Potency [4] > 92 µM | outcome [5] | activity change, negative = cytotoxicity [6] -1.71% | Potency [7] | Potency [8] | Potency [9] | Potency [10] | Potency [11] | caspase-3 activation [12] 1.28% | outcome [13] | outcome [14] | outcome [15] | outcome [16]

O=C(O)CNC(=O)c1ccc([N+](=O)[O-])cc1
inactive: Potency [1] > 92 µM | Potency [2] > 92 µM | Potency [17] > 92 µM | Potency [3] > 92 µM | Potency [4] > 92 µM | outcome [5] | Potency [7] | Potency [8] | Potency [18] | Potency [19] | Potency [9] | Potency [10] | Potency [11] | caspase-3 activation [12] 1.61% | outcome [13] | outcome [14] | outcome [15] | outcome [16]

O=[N+]([O-])c1cc(C(F)(F)F)ccc1Cl
inactive: Potency [1] > 92 µM | Potency [2] > 92 µM | Potency [17] > 92 µM | Potency [3] > 92 µM | Potency [4] > 92 µM | outcome [5] | activity change, negative = cytotoxicity [6] 4.62% | Potency [7] | Potency [8] | Potency [18] | Potency [19] | Potency [9] | Potency [10] | Potency [11] | caspase-3 activation [12] 0.364% | outcome [13] | outcome [14] | outcome [15] | outcome [16]

O=C1NC(=O)c2cc([N+](=O)[O-])ccc21
inactive: Potency [1] > 92 µM | Potency [2] > 92 µM | Potency [17] > 92 µM | Potency [3] > 92 µM | Potency [4] > 92 µM | outcome [5] | activity change, negative = cytotoxicity [6] -3.32% | Potency [7] | Potency [8] | Potency [18] | Potency [19] | Potency [9] | Potency [10] | Potency [11] | caspase-3 activation [12] 0.91% | outcome [13] | outcome [14] | outcome [15] | outcome [16]

O=C(O)c1ccccc1Cl
inactive: Potency [1] > 92 µM | Potency [2] > 92 µM | Potency [17] > 92 µM | Potency [3] > 92 µM | Potency [4] > 92 µM | outcome [5] | activity change, negative = cytotoxicity [6] -6.85% | Potency [7] | Potency [8] | Potency [18] | Potency [19] | Potency [9] | Potency [10] | Potency [11] | caspase-3 activation [12] -0.163% | outcome [13] | outcome [14] | outcome [15] | outcome [16]

C=C(C)C(=O)OCCCCCCCCCC
inactive: Potency [1] > 92 µM | Potency [2] > 92 µM | Potency [17] > 92 µM | Potency [3] > 92 µM | Potency [4] > 92 µM | outcome [5] | activity change, negative = cytotoxicity [6] 3.17% | Potency [7] | Potency [8] | Potency [18] | Potency [19] | Potency [9] | Potency [10] | Potency [11] | caspase-3 activation [12] -0.118% | outcome [13] | outcome [15] | outcome [16]
